Data on 33 molecules can be found in PubChem BioAssay (EPA / NIEHS).

The structures appear in SMILES notation. The source made the active and inactive calls. Rule for the calls: active = hit-call score of the fitted dose curve at least 0.9, where 1 is the maximum; inactive = score below 0.9.

The target of one assay is Bile acid receptor (Homo sapiens) (UniProt Q96RI1). Kind of assay: ATG_IR1_CIS: Attagene CIS-FACTORIAL HepG2 Assay for human Nuclear Receptor Subfamily 1 Group H Member 4 (NR1H4), IR1 submotif (AID 2282946). The settings on record: IR1 reporter transcription, actives raise or lower the signal. In a few lines: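 Transient MRTU transfection, HepG2; 24 h dosing; RNA → RT-PCR → 6-FAM primer extension → HpaI digest → capillary electrophoresis fluorescence. Gain/loss of signal fitted relative to DMSO.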
Chain of Bile acid receptor (Homo sapiens) (Q96RI1 whole entry, looked up): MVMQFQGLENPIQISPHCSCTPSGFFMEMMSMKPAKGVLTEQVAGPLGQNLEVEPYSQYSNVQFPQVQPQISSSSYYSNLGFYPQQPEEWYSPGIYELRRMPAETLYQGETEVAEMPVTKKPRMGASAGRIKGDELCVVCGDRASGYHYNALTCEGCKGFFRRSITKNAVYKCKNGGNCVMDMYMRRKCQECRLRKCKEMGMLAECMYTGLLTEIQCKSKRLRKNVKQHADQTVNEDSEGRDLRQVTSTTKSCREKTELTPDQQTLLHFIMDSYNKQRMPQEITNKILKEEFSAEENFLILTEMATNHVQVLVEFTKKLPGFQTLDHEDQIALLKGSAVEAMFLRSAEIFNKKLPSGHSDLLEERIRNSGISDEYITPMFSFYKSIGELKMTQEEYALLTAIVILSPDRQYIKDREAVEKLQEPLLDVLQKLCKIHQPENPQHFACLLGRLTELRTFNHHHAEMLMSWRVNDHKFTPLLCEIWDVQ
Regarding `Nc1c(Oc2ccccc2)cc(O)c2c1C(=O)c1ccccc1C2=O`, the outcome was inactive.

For the molecule `C=CCN=C=S`, the molecule was called inactive. Still for that read-out and setting: the value for `C#CCOC(=O)/C=C(C)/C=C/CC(C)CCCC(C)C` (stereo not given) was “inactive”.

With `C=C(C)[C@@H]1CC=C(C=O)CC1`, the outcome was inactive.

In the case of `CN(C)[C@@H]1C(=O)C(C(N)=O)=C(O)[C@@]2(O)C(=O)C3=C(O)c4c(O)ccc(Cl)c4[C@@](C)(O)[C@H]3C[C@@H]12`, the molecule was called inactive. On to `O=c1[nH]c2ccccc2n1C1CCN(CCCC(c2ccc(F)cc2)c2ccc(F)cc2)CC1`, for which the call was inactive.

`COCC(=O)N(c1c(C)cccc1C)[C@H](C)C(=O)OC`: the outcome was inactive. Take `CCCSP(=S)(OCC)Oc1ccc(SC)cc1` (stereo not given): the outcome was inactive. Same read-out and setting: in the case of `CCOc1ccc(N)cc1` it was “inactive”; in that of `COc1ccc([N+](=O)[O-])cc1O`, “inactive”. On the same count and under the same terms, in the case of `OC(Cc1ccccc1Cl)(Cn1[nH]cnc1=S)C1(Cl)CC1` (stereo not given) it was “inactive”; in that of `CC(C)[N+](=O)[O-]`, “inactive”. On to `O=C(CCl)Nc1ccccc1`, for which the concentration at half-maximal activity (AC50) is 54.4 µM (active).

`CC(C=O)Cc1ccc2c(c1)OCO2` (stereo not given): the molecule was called inactive. Still for that read-out and setting: in the case of `CCCCOC(C)=O` it was “inactive”; in that of `Cc1ccc(OP(=O)(Oc2ccc(C)cc2C)Oc2ccc(C)cc2C)c(C)c1`, “inactive”; in that of `CC(C)(C)c1ccc(CCOc2ncnc3ccccc23)cc1`, “inactive”. As for `Clc1cc(C(Cl)(Cl)Cl)cnc1Cl`, the result was inactive.

Consider `CCCCS(=O)(=O)Cl`, for which the call was inactive. Take `N#Cc1ccccc1N`: the result was inactive.

Take `BrCC(Br)c1ccccc1` (stereo not given): the call was inactive.

`C=CC(Cl)CCl` (stereo not given): the outcome was inactive. Same read-out and setting: in the case of `O=[N+]([O-])c1ccc(Cl)c([N+](=O)[O-])c1` it was “inactive”. On to `Cc1cc(SCc2sc(-c3ccc(C(F)(F)F)c(F)c3)nc2C)ccc1OCC(=O)O`, for which the molecule was called inactive. As to `c1ccc2sc(SNC3CCCCC3)nc2c1`, the molecule was called inactive. The same measure, in the same setting: the value for `CCOC(=O)C(SP(=S)(OC)OC)c1ccccc1` (stereo not given) was “inactive”. Same read-out and setting: in the case of `c1csc(-c2ccc(-c3cccs3)s2)c1` it was “inactive”.

Test system in another assay: not listed separately
Kind of assay: ATG_GRE_CIS: Attagene CIS-FACTORIAL HepG2 Assay for human Glucocorticoid Response Elements (GRE) (AID 2282947). The settings on record: HepG2 GRE cis-reporter, Attagene multiplex mRNA; actives raise or lower the signal. In short, it runs like this: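 HepG2 cells transiently transfected with multiple cis-promoter reporter units measure endogenous TF activity; 24 h compound exposure. Reporter mRNA quantified by RT-PCR, FAM labelling, HpaI digestion and capillary electrophoresis; bidirectional fit vs DMSO baseline.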
As to `Nc1c(Oc2ccccc2)cc(O)c2c1C(=O)c1ccccc1C2=O`, the molecule was classed as inactive. The same measure, in the same setting: in the case of `C[C@]12CC[C@@H](O)C[C@@H]1CC[C@@H]1[C@@H]2CC[C@]2(C)C(=O)CC[C@@H]12` it was “inactive”; in that of `C#CCOC(=O)/C=C(C)/C=C/CC(C)CCCC(C)C` (stereo not given), “inactive”. `CN(C)[C@@H]1C(=O)C(C(N)=O)=C(O)[C@@]2(O)C(=O)C3=C(O)c4c(O)ccc(Cl)c4[C@@](C)(O)[C@H]3C[C@@H]12`: the outcome was inactive. In the case of `C=CCCl`, the result was inactive. On the same count and under the same terms, the value for `CCOc1ccc(N)cc1` was “inactive”. On to `COc1ccc([N+](=O)[O-])cc1O`, for which the molecule was classed as inactive. Still for that read-out and setting: in the case of `OC(Cc1ccccc1Cl)(Cn1[nH]cnc1=S)C1(Cl)CC1` (stereo not given) it was “inactive”. Consider `CC(C)(C)c1ccccc1O`, for which the molecule was called inactive.

For the molecule `CC(C)[N+](=O)[O-]`, the result was inactive. Regarding `CCCCCCCCCCCCc1cccc(S(=O)(=O)O)c1`, the molecule was classed as inactive. For `O=C(CCl)Nc1ccccc1`, the AC50 is 177 µM (active). On to `CC(C=O)Cc1ccc2c(c1)OCO2` (stereo not given), for which the outcome was inactive.

Turning to `BrCCCCBr`, the outcome was inactive.

As to `Cc1ccc(OP(=O)(Oc2ccc(C)cc2C)Oc2ccc(C)cc2C)c(C)c1`, the molecule was called inactive. Still for that read-out and setting: the value for `CCOc1cc(C=O)ccc1O` was “inactive”; that for `N#Cc1ccccc1N` was “inactive”.

With `BrCC(Br)c1ccccc1` (stereo not given), the molecule was classed as inactive. As for `C=CC(Cl)CCl` (stereo not given), the molecule was called inactive.

Regarding `O=[N+]([O-])c1ccc(Cl)c([N+](=O)[O-])c1`, the result was inactive. `Cc1cc(SCc2sc(-c3ccc(C(F)(F)F)c(F)c3)nc2C)ccc1OCC(=O)O`: the outcome was inactive. On the same count and under the same terms, in the case of `c1ccc2sc(SNC3CCCCC3)nc2c1` it was “inactive”; in that of `CCOC(=O)C(SP(=S)(OC)OC)c1ccccc1` (stereo not given), “inactive”.

In general, AC50 refers to the concentration giving half of the maximal activity seen.
